# Screening results: PubChem BioAssay, National Center for Advancing Translational Sciences (NCATS)
# BAZ2B block = inhibitors of human BAZ2B bromodomain; Q9UIF8; AlphaScreen BAZ2B-H3K14Ac peptide displacement; Potency, µM (series often up to 114 µM), for the others: at the highest dose activity change, negative = inhibition, actives largely listed as inhibitors; 360,000 compounds, 4.4% hits; AID 504333; further: on the % scale 0 is the no-effect control and ±100 the full control effect; nearly all actives have a fitted effect of over 60% in size
#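 Complex of BAZ2B and biotin-H3K14Ac (50 nM apiece) forms over 30 min at RT, then faces library compounds up to 110 uM for another 30 min; AlphaScreen beads added, 20 min dark incubation, luminescence read.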
# G9a block = G9a (human) methyltransferase inhibition; Q96KQ7; Potency, µM (series often up to 102 µM), without a hit: at the highest dose activity, negative = inhibition, most hits filed as inhibitors; G9a H3K9 monomethylation, AlphaScreen, 2 h; 350,000 compounds, 8.8% hits; further: on the % scale 0 is the no-effect control and ±100 the full control effect; nearly all actives have a fitted effect of over 75% in size
# Target sequence (Q96KQ7 913-1193 limits assumed): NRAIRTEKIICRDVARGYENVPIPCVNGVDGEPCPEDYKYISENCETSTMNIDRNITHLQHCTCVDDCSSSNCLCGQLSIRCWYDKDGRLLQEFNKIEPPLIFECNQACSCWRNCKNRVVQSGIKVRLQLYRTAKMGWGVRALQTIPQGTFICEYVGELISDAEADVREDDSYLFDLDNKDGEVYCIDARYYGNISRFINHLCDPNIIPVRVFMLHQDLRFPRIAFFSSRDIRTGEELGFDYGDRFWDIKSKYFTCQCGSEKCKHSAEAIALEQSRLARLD
#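 Signal arises when biotinylated H3K9 peptide, once monomethylated, bridges streptavidin donor and antibody-captured acceptor beads. Enzyme at 20 nM was preincubated 15 min with test compounds; peptide 500 nM and SAM 20 uM then reacted for 2 h.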
# JMJD2A Tudor = blocks the human JMJD2A Tudor domain; AID 504339; 390,000 compounds, 4.4% hits; AlphaScreen JMJD2A-Tudor / H3K4me3 peptide binding; O75164; Potency, µM (doses to about 114 µM), inactives show top-dose activity change, negative = inhibition, hits mostly inhibitors; further: on the % scale 0 is the no-effect control and ±100 the full control effect; nearly all actives have a fitted effect of over 50% in size
# HP1b chromo inh = inhibitors of HP1-beta chromodomain binding to methylated histone tails. P83916. AID 540317. AlphaScreen HP1-beta / biotin-H3K9me3 peptide binding. 390,000 compounds, 0.56% hits. Potency, µM (top dose mostly 114 µM), without a hit: top-dose activity change, negative = inhibition, actives largely listed as inhibitors; further: nearly all actives have a fitted effect of over 70% in size
# Target sequence (P83916 whole entry, looked up): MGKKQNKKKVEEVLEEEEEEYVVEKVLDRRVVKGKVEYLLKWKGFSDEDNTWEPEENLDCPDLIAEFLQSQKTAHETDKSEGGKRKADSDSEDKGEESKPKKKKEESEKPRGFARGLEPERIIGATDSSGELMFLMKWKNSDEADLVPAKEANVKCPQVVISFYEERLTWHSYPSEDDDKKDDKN
#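 HP1-beta protein (50 nM final) preincubated 30 min at room temperature with biotinylated H3(1-18)K9me3 peptide (50 nM) in PBS pH 7.4, 0.01% Tween-20, then compound added for 30 min. AlphaScreen streptavidin donor/nickel chelate acceptor beads (10 ug/mL final), 30 min dark, luminescence read.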
# Sfp inh = inhibitors of Bacillus subtilis Sfp phosphopantetheinyl transferase | Potency, µM, for inactives: largest response in the series, negative = inhibition, hits mostly inhibitors | 310,000 compounds, 3.5% hits | AID 1490 | Biochemical Sfp PPTase activity, qHTS;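 further: the enzyme is Sfp with the accession as filed and its product quenches rhodamine fluorescence; 0% = enzyme reaction without inhibitor and -100% = no enzyme wells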
#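 After 15 min at room temperature with compound, 15 nM Sfp received 5 uM rhodamine-CoA plus 12.5 uM BHQ-2-ybbR (50 mM Hepes pH 7.6, 10 mM MgCl2). Rate came from the fluorescence difference over 30 min, ex 525/em 598 nm.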
# The depositor's hits bear a star; u = inconclusive; x = not tested or not shown; ! = a repeat was not active; [ ] = dose if it differs, or a comment. Only some compounds are listed: those with a hit (about 12% of all), similar ones and a draw of the others. The call rests on the fitted dose curve; in most records, active means well fitted curve in the direction sought with a large enough effect; inconclusive means small, poorly fitted or top-dose-only effect, or another doubt; inactive means no such curve, though single readings can be large; an effect the other way counts as inactive or inconclusive. Potency means the concentration at half of the fitted maximal effect.
SMILES,BAZ2B block,G9a block,JMJD2A Tudor,HP1b chromo inh,Sfp inh
Cc1ccccc1SCC(=O)Nc1cc(S(=O)(=O)N2CCOCC2)ccc1N1CCOCC1,-9%,x,-8%,18%,-2%
CC(=O)N1c2ccccc2C(C)=CC1(C)C,2%,u,-7%,30%,19%
CCCCCC(=O)Nc1cccc(C2=NOC3(C2)C[C@H](C(N)=O)N(C(=O)CC#N)C3)c1 (some centres undefined),56µM*,u,x,x,7%
O=C(NCc1ccccc1)c1ccc(NC(=O)C2CCCO2)cc1 (centres undefined),-31%,20µM*,-6%,36%,18%
Cc1cc(NC(=O)COC(=O)CCCOc2ccc(Cl)cc2C)no1,14%,-7%[59 µM],0%,72%,0%
CN(C)c1ccc2cc(S(=O)(=O)O)cc(O)c2c1,x,x,50µM*,u,x
CC(Sc1ncc(C#N)c(N)n1)C(=O)Nc1ccccc1 (centres undefined),9%,u,-11%,78%,-2%
O=C(CCNC(=O)c1ccccc1)OCC(=O)c1ccccc1,-6%,6%,u,21%,-3%
Cc1cccc(NC(=S)NNC(=O)c2ccccc2Br)c1,12%,5µM*,-15%,5%,-4%
CCc1nnc(NS(=O)(=O)c2ccc(NC(=O)/C=C/c3ccc(F)cc3)cc2)s1,-30%,56µM*,-10%,6%,24%
O=[N+]([O-])c1ccc(S(=O)(=O)Nc2nnc(C(F)(F)F)s2)cc1,-30%,45µM*,-27%,37%,14%
CCOC(=O)c1sc2nc(N3CCOCC3)c3c(c2c1N)CC(C)(C)N(C)C3,5%,u,-22%,20%,11%
O=C(CN1CCCCCC1)N/N=C/c1cccs1,79µM*,2%,3.2µM*,-28%,-8%
COc1ccc(C2(C(=O)Nc3ccc(OC)cc3OC)CCCC2)cc1,7%,-6%,-21%,5%,9%
Cc1ccc(Nc2c([N+](=O)[O-])ccc3c2=NC2(CCCCC2)N=3)cc1,3.5µM*,4.5µM*,u,u,6%
CCc1nc(N2CCN(CC(=O)NCC3CCCO3)CC2)c(C#N)c2c1COC(C)(C)C2 (centres undefined),50µM*,x,-1%,33%,-29%
COc1ccc(/C=C2\SC(=S)N(CCCC(=O)Nc3cc(C)on3)C2=O)cc1OC,-2%,7%,-19%,7%,-17%
COc1cc(/C=C2\SC(N)=NC2=O)cc(Br)c1O,u,-8%[0.501 µM],-26%,2%,4%
CC(=O)c1ccc(NC(=S)N2C(C)CCCC2C)cc1 (centres undefined),11%,50µM*,x,x,45µM*
O=C(NCc1cccnc1)NC(C(F)(F)F)C(F)(F)F,6%,11%,3%,43%,16%
Cc1ccc(Nc2nc(N/N=C\c3ccc4c(c3)OCO4)nc(N3CCOCC3)n2)cc1,u,-22%,-14%,24%,21%
COCC(=O)N/N=C/c1c(C)[nH]n(-c2ccccc2)c1=O,22%,9%,79µM*,21%,-14%
CCOc1ccc(Nc2nc(C)c(NC(=O)c3cccc(F)c3)c(Nc3ccc(OCC)cc3)n2)cc1,3%,20µM*,u,39%,x
CCOc1cc(/C=N/NC(=O)N/N=C/c2ccc(O)c(OCC)c2)ccc1O,x,x,-12%,12%,x
CC[n+]1c(/C=C/Nc2ccccc2)oc2ccccc21,-30%,50µM*,-6%,65%,-4%
SMILES,BAZ2B block,G9a block,JMJD2A Tudor,HP1b chromo inh,Sfp inh
CCOCc1nnc(NC(=O)c2cccc(OC)c2)s1,u,50µM*,-5%,16%,11%
COC1=C(Nc2ccccc2OC)C(=O)c2ccccc2C1=O,8.9µM*,-161%[59 µM],45µM*,35µM*,-18%
CCS(=O)(=O)Nc1cccc(C2=NN(S(=O)(=O)c3ccc(C)cc3)C(c3ccco3)C2)c1 (centres undefined),x,u,u,23%,50µM*
C#CCCCCCCC#CCN(C)C,u,28µM*,1.8µM*,u,-6%
O=C(Nc1nnc(S(=O)(=O)N2CCOCC2)s1)c1ccccc1Br,-4%,79µM*,-6%,25%,2%
Cc1[nH]n(-c2ccccc2)c(=O)c1/C=N/O,50µM*,x,79µM*,8%,-17%
Cc1nc(-n2nc(C)c(Cc3ccc4c(c3)OCO4)c2C)sc1C(=O)Nc1cccc(Cl)c1,-11%,-21%[59 µM],-6%,19%,x
CCOC(=O)COn1c(=O)c(-c2cc3ccccc3o2)[n+]([O-])c2ccccc21,2%[57.1 µM],36%[0.501 µM],3%,28%,79µM*
CCc1noc(C)c1C(=O)NNC(=O)c1ccccc1,8%,4%[2.33 µM],5%,30%,x
COc1ccc(Cl)cc1NC(=O)N1CCN(C2CCCCC2)CC1,-3%,-19%[59 µM],-16%,34%,26%
COc1cc2ccccc2cc1C(=O)NC(=S)Nc1cc(C(=O)O)ccc1C,u,u,-24%,9%,-4%
COc1cc(S(=O)(=O)N(Cc2ccco2)C2CCCC2)ccc1-n1cnnn1,2%,32µM*,-34%,42%,u
CCCCc1c(CCC)c(=N)c2ccccc2n1C,-4%[57.1 µM],11%[59 µM],89µM*,35%,2%
CCOc1ccc(N(CC)C(=O)COc2cc(=O)n(CC)c3ccccc23)cc1,-13%,-25%[59 µM],-33%[57.1 µM],-16%,-2%
c1ccc2c(N3CCCCC3)ncnc2c1,-28%,-29%[12.7 µM],12%,36%,-26%
COc1cc(C2c3c(oc4ccc(Cl)cc4c3=O)C(=O)N2Cc2ccco2)cc(OC)c1OC (centres undefined),10%,16%,x,x,3%
COc1cc(NC(=O)Cn2ncc3c2-c2ccccc2OC3)cc(OC)c1OC,-4%,-48%,-13%,27%,-2%
CCOC(=O)c1ccc(NC(=S)Nc2cccc(N)n2)cc1,-31%,-30%,-12%,-5%,8.9µM*
COc1ccc(S(=O)(=O)Nc2ccccn2)cc1,8%,x,-6%,26%,12%
COc1cccc(C2c3c(oc4ccccc4c3=O)C(=O)N2CCCN2CCOCC2)c1OC (centres undefined),x,x,-2%,16%,x
CN(C)c1ccccc1C(=O)N1CCCC(C(=O)c2ccc3ccccc3c2)C1 (centres undefined),u,50µM*,u,-4%,-18%
COc1ccc(-c2csc(NC(=O)CCCc3nc4ccccc4c(=O)[nH]3)n2)cc1OC,-3%,40µM*,-20%,-3%,x
COCCn1c(-c2ccc(-c3ccccc3Cl)o2)nc2c1c(=O)[nH]c(=O)n2CC(C)C,1%,22µM*,-28%,11%,18µM*
